Results on 14 molecules are retold here after the supplement of paper PMC10037445.

The test system of experiment [1] is RAW-Dual. Description: NF-kB SEAP reporter activity, fold change vs agonist alone; cytotoxicity flag (confluency mask): not cytotoxic; higher = enhanced NF-kB activity. An outline of the steps: (§1)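 RAW-Dual macrophages (50,000 cells/well in DMEM, 384-well plates) received 50 nL of library stock by pin tool, then a PRR agonist 1 h later, and were kept at 37 °C, 5% CO2. After 20 hours, supernatant was read for IRF by QuantiLuc luminescence and for NF-κB by QuantiBlue absorbance at 620 nm. Reporter activity is fold change over agonist-alone wells. Cytotoxic wells had IncuCyte confluency below 70% of agonist controls in both mask sets.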

For experiment [2], the system named is RAW-Dual. As to the kind of experiment: NF-kB SEAP reporter activity, fold change vs agonist alone; higher = enhanced NF-kB activity. To be noted: cytotoxicity flag (confluency mask): not cytotoxic. An outline of the steps:
as §1

[3] abbreviates: agonist: ODN 1826 (TLR9) 0.5 ug/mL.
[4] abbreviates: agonist: Pam2CSK4 (TLR2/6) 0.1 ug/mL.
[5] abbreviates: agonist: Pam3CSK4 (TLR2/1) 0.1 ug/mL.
Where [6] appears, read: library stock concentration (final ~1000-fold dilution): 10 mM, agonist: MPLA (TLR4) […].
Where [7] appears, read: library stock concentration (final ~1000-fold dilution): 10 mM, agonist: Imiquimod (TLR7) […].

“And” between values parts separate entries of the source, which are not always exact repeats. Identical values can stand only once. In all, about 2,900 compounds were measured (“NF-kB SEAP reporter activity, fold change vs agonist alone”: median about 0.99, highest 2% from about 2.6 on). The entries come from a sample that favours the highest values as a whole.

On to `CC1(C)SC2CC(=O)N2C1C(=O)OCOC(=O)C1N2C(=O)C(NC(=O)C(N)c3ccccc3)C2S(=O)(=O)C1(C)C.Cc1ccc(S(=O)(=O)O)cc1` (stereo not drawn) (library stock concentration (final ~1000-fold dilution): 10 mM), for which the “NF-kB SEAP reporter activity” value was found to be 1.26 in the experiment with RAW-Dual [1] (agonist: LPS (TLR4) 0.1 ug/mL), 0.797 in the experiment with RAW-Dual [1] (setting [3]), 1.02 with RAW-Dual [1] (setting [4]) and 0.873 in the experiment with RAW-Dual [1] (setting [5]).

As to `CC1(C)SC2CC(=O)N2C1C(=O)OCOC(=O)C1N2C(=O)C(NC(=O)C(N)c3ccccc3)C2S(=O)(=O)C1(C)C.Cc1ccc(S(=O)(=O)O)cc1` (stereo not drawn), in the experiment on RAW-Dual [2] (setting [6]), the “NF-kB SEAP reporter activity” value came to 1.02.

Consider `CN1C(CC(=O)c2ccccc2)CCCC1CC(O)c1ccccc1.Cl` (stereo not drawn), for which the “NF-kB SEAP reporter activity” value in the experiment with RAW-Dual [2] (setting [7]) is 0.779; in the experiment on RAW-Dual [2] (setting [6]), 0.909.

As for `CN1C(CC(=O)c2ccccc2)CCCC1CC(O)c1ccccc1.Cl` (stereo not drawn) (library stock concentration (final ~1000-fold dilution): 10 mM), the “NF-kB SEAP reporter activity” value was determined as 1.18 in the experiment with RAW-Dual [1] (agonist: LPS (TLR4) 0.1 ug/mL), 0.669 in the experiment with RAW-Dual [1] (setting [3]), 0.9 with RAW-Dual [1] (setting [4]) and 1.15 in the experiment with RAW-Dual [1] (setting [5]).

In the case of `O=C(O)CN(CC(=O)O)c1ccccc1OCCOc1ccccc1N(CC(=O)O)CC(=O)O` (library stock concentration (final ~1000-fold dilution): 10 mM), the “NF-kB SEAP reporter activity” value is 1 with RAW-Dual [1] (agonist: LPS (TLR4) 0.1 ug/mL), 0.989 with RAW-Dual [1] (setting [3]), 1.04 in the experiment on RAW-Dual [1] (setting [4]) and 0.872 in the experiment with RAW-Dual [1] (setting [5]).

Regarding `O=C(O)CN(CC(=O)O)c1ccccc1OCCOc1ccccc1N(CC(=O)O)CC(=O)O`, the “NF-kB SEAP reporter activity” value in the experiment with RAW-Dual [2] (setting [7]) was 0.994; with RAW-Dual [2] (setting [6]) it was 1.01.

Consider `CN1C2=C3N=c4ccccc4=C3CCN2C(=O)c2ccccc21.Cl` (library stock concentration (final ~1000-fold dilution): 10 mM), for which the “NF-kB SEAP reporter activity” value in the experiment with RAW-Dual [1] (agonist: LPS (TLR4) 0.1 ug/mL) worked out at 1.21; in the experiment with RAW-Dual [1] (setting [3]) it was 0.594; in the experiment on RAW-Dual [1] (setting [4]), 1.28; with RAW-Dual [1] (setting [5]), 1.1.

On to `CN1C2=C3N=c4ccccc4=C3CCN2C(=O)c2ccccc21.Cl`, for which the “NF-kB SEAP reporter activity” value in the experiment with RAW-Dual [2] (setting [7]) came to 0.969; in the experiment with RAW-Dual [2] (setting [6]), 0.999.

For `N#CCC(C1CCCC1)n1cc(-c2ncnc3[nH]ccc23)cn1` (stereo not drawn) (library stock concentration (final ~1000-fold dilution): 10 mM), the “NF-kB SEAP reporter activity” value in the experiment with RAW-Dual [1] (agonist: LPS (TLR4) 0.1 ug/mL) was 0.995 and 0.96 and 0.998; in the experiment with RAW-Dual [1] (setting [3]), 2.7 and 1.88 and 2.86; in the experiment on RAW-Dual [1] (setting [4]) it was 1.81 and 1.49 and 1.69; with RAW-Dual [1] (setting [5]), 2.14 and 2.16 and 2.67.

For the molecule `N#CCC1(n2cc(-c3ncnc4[nH]ccc34)cn2)CN(C2CCN(C(=O)c3ccnc(C(F)(F)F)c3F)CC2)C1` (library stock concentration (final ~1000-fold dilution): 10 mM), the “NF-kB SEAP reporter activity” value with RAW-Dual [1] (agonist: LPS (TLR4) 0.1 ug/mL) is 0.591; in the experiment with RAW-Dual [1] (setting [3]), 1.09; with RAW-Dual [1] (setting [4]), 1.11; with RAW-Dual [1] (setting [5]), 1.03.

For `N#CCC1(n2cc(-c3ncnc4[nH]ccc34)cn2)CN(C2CCN(C(=O)c3ccnc(C(F)(F)F)c3F)CC2)C1`, the “NF-kB SEAP reporter activity” value with RAW-Dual [2] (setting [7]) is 0.89; with RAW-Dual [2] (setting [6]) it was 0.922.

Consider `CCS(=O)(=O)N1CC(CC#N)(n2cc(-c3ncnc4[nH]ccc34)cn2)C1` (library stock concentration (final ~1000-fold dilution): 10 mM), for which the “NF-kB SEAP reporter activity” value in the experiment on RAW-Dual [1] (agonist: LPS (TLR4) 0.1 ug/mL) was 1.65 and 0.788; in the experiment with RAW-Dual [1] (setting [3]) it was 1.96 and 2.12; in the experiment on RAW-Dual [1] (setting [4]), 1.19 and 1.64; in the experiment on RAW-Dual [1] (setting [5]) it was 1.77 and 2.42.

As to `CC(C)(C)N.CCCC(NC(C)C(=O)N1C(C(=O)O)CC2CCCCC21)C(=O)OCC` (stereo not drawn), the “NF-kB SEAP reporter activity” value with RAW-Dual [2] (library stock concentration (final ~1000-fold dilution): 10 mM water, agonist: Imiquimod (TLR7) […]) came out at 0.909; in the experiment on RAW-Dual [2] (library stock concentration (final ~1000-fold dilution): 10 mM water, agonist: MPLA (TLR4) […]), 1.04.

Turning to `CC(C)(C)N.CCCC(NC(C)C(=O)N1C(C(=O)O)CC2CCCCC21)C(=O)OCC` (stereo not drawn) (library stock concentration (final ~1000-fold dilution): 10 mM water), the “NF-kB SEAP reporter activity” value in the experiment with RAW-Dual [1] (agonist: LPS (TLR4) 0.1 ug/mL) was 1.05; in the experiment with RAW-Dual [1] (setting [3]) it was 1.13; in the experiment on RAW-Dual [1] (setting [4]), 1.17; in the experiment on RAW-Dual [1] (setting [5]), 1.02.
